Assay results reported in PubChem BioAssay (NCI).
Compounds without any hit were thinned out: in the full panel of roughly 83,000, 20% have a hit.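 Activity criterion: percent growth below 10, measured after cells in 96-well plates were exposed to a single compound concentration for 48 hours.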 Values without a mark were called inactive. The source made the active and inactive calls.

Tested on: KM12 colon
Assay: NCI-60 one-dose screen, 48 h (100 = growth as untreated, 0 = no growth, -100 = all killed)
Conditions: 10 µM unless noted

Compound | growth
CCCCCN1C=C/C(=C\C(=O)N(C)c2ccc(Oc3ccccc3)cc2)c2ccccc21 | 90.5%
CNC(=O)c1cncc(Cn2nc(C)c(NC(=O)c3ccc(COc4ccc(C(F)(F)F)cc4C)cc3)c2C)c1 | 74.8%
Nc1nc(Nc2ccccc2SSc2ccccc2Nc2nc(N)nc(-c3cccs3)n2)nc(-c2ccsc2)n1 | 67.6%
COc1cc2c(=O)n(CCCN(C)C)c3c4cc5c(cc4ccc3c2cc1OC)OCO5 | 47.8%
O=C(Nc1ccc(NC(=O)c2cc(=O)[nH]c3ccccc23)cc1)Nc1cccc(Cl)c1 | -55.9% (active)
Cc1nc(N)nc(N[C@@H](C)c2nc3cccc(NCc4ccc(C(=O)NO)cc4)c3c(=O)n2-c2ccccc2)n1 | 92.9%
Cc1ccc(/C=N/NC(=O)CSc2nc3ccccc3c(=O)n2Cc2ccc(S(N)(=O)=O)cc2)cc1 | 86.3%
COc1cc2nc(-c3ccc(Cl)cc3)cc(OCCCN3CCOCC3)c2cc1OC | 29.7%
COc1ccc(NC(N)=NCCCOc2ccc(F)cc2)cc1 | 84.4%
COC(=O)CNC(=O)[C@]12CCC(C)(C)C[C@H]1C1=CC[C@@H]3[C@@]4(C)Cc5c([nH]c6ccccc56)C(C)(C)[C@@H]4CC[C@@]3(C)[C@]1(C)CC2 | 92.3%
C[C@H]1[C@H](C)CC[C@]2(C(=O)Nc3ccc4ncccc4c3)CC[C@]3(C)C(=CC[C@@H]4[C@@]5(C)CCCNC(C)(C)[C@@H]5CC[C@]43C)[C@H]12 | -60.5% (active)
O=C1OC(Cc2ccccc2)C1c1ccccc1 (stereo not drawn) | 101%
COc1cccc(/C=N/NC(=O)c2cnn3c2NC(c2ccccc2)C3)c1Oc1ccccc1 (stereo not drawn) | 51.8%
COc1cc2nc(-c3ccc(Cl)cc3)cc(OCCCN3CCCC3)c2cc1OC | 41.4%
COc1ccc(C/C(=C(\C)c2ccc(OCCN3CCCC3)cc2)c2ccc(OCCN3CCCC3)cc2)cc1 | 47.9%
COc1ccc(Cc2cnc(NC(=O)c3ccc4c(c3)OCCO4)s2)cc1 | 10.3%
O=S(=O)(NCCNc1nccc(-c2c(-c3cccc(F)c3)nc3sccn23)n1)c1ccc(Cl)cc1 | 47.7%
CC1(C)CC[C@]23CC[C@]4(C)[C@H](CC[C@@H]5[C@@]6(C)CCCNC(C)(C)[C@@H]6CC[C@]54C)[C@H]2[C@H]1OC3 | -69% (active)
